Results: the supplement of paper PMC10849652
Of roughly 8,800 targets only a part is listed; those with a hit were picked by preference. About 0.5% of all pairs of compound and target were hits.

Assays:
Assay in all cases: log2 fold change, soluble protein after heating vs DMSO (PISA); higher = thermal stabilisation; K562 lysate, 10 uM; active = over 0.2 and 3.5 SD of the protein, either way, in both replicates (recomputed)
vorinostat = compound: O=C(CCCCCCC(=O)Nc1ccccc1)NO [vorinostat]
Outline: (§1)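 The values are log-two fold changes in thermal stability compared with solvent controls and come from duplicates. They were obtained by TMTpro 16plex LC-MS/MS, with channel sums equalised, on the supernatant after 21,000xg for 90 min. That supernatant came from crude K562 extract at 1 mg/mL protein treated with 10 μM compound for 30 min, heated for 3 min across 48°C-58°C, pooled and brought to 0.5% NP-40 at 4°C.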

silmitasertib = compound: O=C(O)c1ccc2c(c1)nc(Nc1cccc(Cl)c1)c1ccncc12 [silmitasertib]
Outline: as §1

entospletinib = compound: c1cn2cc(-c3ccc4cn[nH]c4c3)nc(Nc3ccc(N4CCOCC4)cc3)c2n1 [entospletinib]
Outline: as §1

Measured: log2 fold change

UTRN isoform 2 (UniProt P46939)
Chain of UniProt P46939 (P46939 whole entry, looked up): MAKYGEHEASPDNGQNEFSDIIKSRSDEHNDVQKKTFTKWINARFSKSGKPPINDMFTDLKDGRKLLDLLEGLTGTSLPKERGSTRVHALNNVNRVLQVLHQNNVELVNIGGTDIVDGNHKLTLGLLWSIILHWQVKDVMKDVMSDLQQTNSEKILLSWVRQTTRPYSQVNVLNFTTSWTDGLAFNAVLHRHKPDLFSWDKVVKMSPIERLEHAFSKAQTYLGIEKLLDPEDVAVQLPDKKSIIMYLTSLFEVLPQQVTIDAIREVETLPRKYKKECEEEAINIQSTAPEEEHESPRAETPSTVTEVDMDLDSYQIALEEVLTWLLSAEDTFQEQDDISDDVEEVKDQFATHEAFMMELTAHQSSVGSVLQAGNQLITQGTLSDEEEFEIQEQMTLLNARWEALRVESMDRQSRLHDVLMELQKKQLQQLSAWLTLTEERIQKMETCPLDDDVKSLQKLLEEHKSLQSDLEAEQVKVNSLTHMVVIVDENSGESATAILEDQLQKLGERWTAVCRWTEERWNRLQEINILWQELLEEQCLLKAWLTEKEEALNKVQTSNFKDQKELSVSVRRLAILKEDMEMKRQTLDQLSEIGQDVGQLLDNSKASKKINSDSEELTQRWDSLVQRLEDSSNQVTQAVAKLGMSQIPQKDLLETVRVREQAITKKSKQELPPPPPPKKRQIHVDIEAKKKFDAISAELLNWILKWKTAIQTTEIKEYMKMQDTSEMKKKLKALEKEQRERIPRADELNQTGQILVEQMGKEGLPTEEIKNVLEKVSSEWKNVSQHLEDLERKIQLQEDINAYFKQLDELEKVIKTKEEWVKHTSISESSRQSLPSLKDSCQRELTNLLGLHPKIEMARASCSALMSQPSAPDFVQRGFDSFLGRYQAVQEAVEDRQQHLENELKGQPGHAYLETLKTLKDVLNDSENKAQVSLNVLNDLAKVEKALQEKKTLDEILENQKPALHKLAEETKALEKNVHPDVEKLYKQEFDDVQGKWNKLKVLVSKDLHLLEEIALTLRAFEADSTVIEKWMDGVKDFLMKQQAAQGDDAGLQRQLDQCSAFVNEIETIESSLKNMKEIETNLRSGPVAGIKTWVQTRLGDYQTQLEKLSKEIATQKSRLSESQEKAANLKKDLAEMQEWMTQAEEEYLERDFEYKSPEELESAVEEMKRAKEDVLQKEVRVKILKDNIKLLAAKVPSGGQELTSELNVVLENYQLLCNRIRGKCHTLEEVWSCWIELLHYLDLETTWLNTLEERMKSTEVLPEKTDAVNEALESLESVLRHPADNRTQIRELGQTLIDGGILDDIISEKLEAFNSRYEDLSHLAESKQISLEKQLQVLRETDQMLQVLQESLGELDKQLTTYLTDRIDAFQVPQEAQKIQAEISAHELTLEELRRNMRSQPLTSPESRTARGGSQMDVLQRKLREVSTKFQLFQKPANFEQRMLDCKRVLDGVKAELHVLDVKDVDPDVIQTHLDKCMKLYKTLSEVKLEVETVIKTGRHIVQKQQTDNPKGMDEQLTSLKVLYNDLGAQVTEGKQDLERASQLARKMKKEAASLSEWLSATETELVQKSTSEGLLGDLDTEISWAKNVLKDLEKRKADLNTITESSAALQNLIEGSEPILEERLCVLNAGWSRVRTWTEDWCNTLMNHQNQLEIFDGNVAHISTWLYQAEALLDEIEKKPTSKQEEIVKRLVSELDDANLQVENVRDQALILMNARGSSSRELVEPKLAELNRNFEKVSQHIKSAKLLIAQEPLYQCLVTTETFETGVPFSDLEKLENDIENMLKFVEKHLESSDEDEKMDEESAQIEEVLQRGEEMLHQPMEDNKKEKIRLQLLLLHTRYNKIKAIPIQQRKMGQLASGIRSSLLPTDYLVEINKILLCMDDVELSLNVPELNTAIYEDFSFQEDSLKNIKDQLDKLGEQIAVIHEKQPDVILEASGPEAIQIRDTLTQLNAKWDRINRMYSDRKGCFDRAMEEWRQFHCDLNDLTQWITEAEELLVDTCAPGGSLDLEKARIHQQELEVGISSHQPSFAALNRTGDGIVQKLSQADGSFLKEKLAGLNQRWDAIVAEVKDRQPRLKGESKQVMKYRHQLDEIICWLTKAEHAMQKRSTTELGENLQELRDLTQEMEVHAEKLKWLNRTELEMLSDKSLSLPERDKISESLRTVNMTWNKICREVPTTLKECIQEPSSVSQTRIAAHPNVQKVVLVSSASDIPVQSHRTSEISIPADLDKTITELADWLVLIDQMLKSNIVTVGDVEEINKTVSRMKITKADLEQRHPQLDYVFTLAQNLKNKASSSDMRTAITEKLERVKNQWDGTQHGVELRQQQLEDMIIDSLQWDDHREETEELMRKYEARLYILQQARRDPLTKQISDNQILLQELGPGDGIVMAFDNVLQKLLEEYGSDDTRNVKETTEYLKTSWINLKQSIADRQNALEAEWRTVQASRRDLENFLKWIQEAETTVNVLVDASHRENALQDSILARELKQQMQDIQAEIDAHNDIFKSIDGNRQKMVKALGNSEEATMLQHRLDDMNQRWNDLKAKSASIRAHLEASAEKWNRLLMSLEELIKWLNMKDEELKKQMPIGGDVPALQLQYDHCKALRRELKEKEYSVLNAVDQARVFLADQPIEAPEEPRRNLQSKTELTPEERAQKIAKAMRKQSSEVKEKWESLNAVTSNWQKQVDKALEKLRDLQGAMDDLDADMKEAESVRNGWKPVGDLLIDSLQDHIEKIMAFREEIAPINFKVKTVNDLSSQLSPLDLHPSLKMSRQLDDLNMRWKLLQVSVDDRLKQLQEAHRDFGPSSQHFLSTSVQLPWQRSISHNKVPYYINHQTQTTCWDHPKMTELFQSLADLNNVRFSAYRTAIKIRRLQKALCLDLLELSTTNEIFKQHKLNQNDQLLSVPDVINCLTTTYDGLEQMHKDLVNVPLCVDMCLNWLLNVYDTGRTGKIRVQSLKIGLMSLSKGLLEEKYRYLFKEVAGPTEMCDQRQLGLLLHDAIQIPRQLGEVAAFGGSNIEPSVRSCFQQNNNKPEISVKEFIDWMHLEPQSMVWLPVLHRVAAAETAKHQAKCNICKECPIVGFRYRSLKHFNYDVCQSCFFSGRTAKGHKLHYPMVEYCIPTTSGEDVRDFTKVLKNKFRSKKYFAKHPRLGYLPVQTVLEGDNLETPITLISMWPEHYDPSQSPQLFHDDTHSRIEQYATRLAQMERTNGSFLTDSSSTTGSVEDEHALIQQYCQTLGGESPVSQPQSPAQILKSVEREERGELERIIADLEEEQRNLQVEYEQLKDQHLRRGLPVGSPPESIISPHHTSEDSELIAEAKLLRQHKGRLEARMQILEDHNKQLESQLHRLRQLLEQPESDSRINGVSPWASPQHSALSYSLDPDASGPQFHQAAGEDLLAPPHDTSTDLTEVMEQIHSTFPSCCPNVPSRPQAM
inactive: vorinostat 0.173 | silmitasertib -0.144 | entospletinib -0.424
